In the library only some 3.1% were active in any assay of this set; here they are far more common.
Bead autofluor: compound fluorescence in toxin protease inhibitor counterscreen; 3.1% of 360,000 active; compound autofluorescence counterscreen, microsphere flow cytometry; active compounds read high; fluorescence intensity (no concentration beside the values); in the data active means fluorescence intensity above about 16000; inconclusive means no clear call, values can overlap the other calls
BoNT-A LC inh2: inhibitors of Botulinum neurotoxin A light chain protease | multiplex microsphere protease substrate cleavage, flow cytometry | inhibition, % at 10 µM | 0.17% of 360,000 active | AID 588499; further: plate controls were buffer without enzyme for full effect and enzyme alone for no effect
BoNT F protease: BoNT F light chain protease inhibition; Multiplex microsphere protease cleavage assay, flow cytometry; inhibition, % at 10 µM; 0.22% of 360,000 active; AID 588497; in the data active means inhibition above about 35%, passing the limit was not always enough; inconclusive means no clear call, values can overlap the other calls; further: plate controls were buffer without enzyme for full effect and enzyme alone for no effect
SSB-PriA inh: blocks PriA binding to SSB C-terminal tail | inhibition, % at 33 µM | AID 1272365 | 0.6% of 430,000 active | AlphaScreen SSBct-PriA binding, biotinylated peptide; in the data active means inhibition mostly above about 37%, no sharp cut-off; inactive means mostly below about 20%;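 further: plate controls were negative control peptide for no effect and reference peptide for full effect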
Anthrax LF inh2: blocks Bacillus anthracis lethal factor protease. P15917. multiplex microsphere protease cleavage assay, LF. inhibition, % at 10 µM. 0.12% of 360,000 active; further: plate controls were buffer without enzyme for full effect and enzyme alone for no effect
* = called active by the depositor; ? = inconclusive; / = no result given. Unless noted, no stated cut-off is given here; in the data, active means inhibition above about 30%; inconclusive means no clear call, values can overlap the other calls; inactive means below that.

SMILES	Bead autofluor	BoNT-A LC inh2	BoNT F protease	SSB-PriA inh	Anthrax LF inh2
CCOC(=O)CN=CC(C(C)=O)=C(C)O	/	/	/	-8	/
O=C(N/N=C/c1ccc(OCc2ccccc2)cc1)c1cccs1	20999*	2	6	/	-9
COc1cc(SC)ccc1C(=O)NCCOc1c(C)cc(C)cc1C	20169*	0	-1	-13	-2
O=C(CCCN1C(=O)CCC1=O)Nc1ccc(Br)cc1F	23503*	0	0	-2	0
O=C1OC[C@@H]2CCCN2C(=O)[C@@H](CC(=O)N(CCO)Cc2ccccc2)C/C=C/C[C@H]1Cc1ccc(F)cc1	/	/	/	-9	/
COc1ccccc1Cn1c(=S)[nH]c2cc(C(=O)NCCCN3CCOCC3)ccc2c1=O	5953	0	10	0	-1
C=CCn1c(O)c(C(CC)=NCCN2CCOCC2)c(=O)[nH]c1=O	19747*	5	10	-6	-2
COC(=O)c1ccccc1N=Cc1c(O)[nH]c(=O)[nH]c1=O	3521	0	9	-13	-14
Cc1nnsc1C(=O)Nc1nc(-c2ccccn2)cs1	/	/	/	136*	/
Cc1cc(C)c(S(=O)(=O)N2CCN=C2c2ccccc2)cc1C	22172*	-1	-4	2	-2
Cc1ccc(-c2cnn3c(Cl)cc(C(C)(C)C)nc23)cc1	/	/	/	-6	/
COC(=O)c1ccc(NC(=O)CSc2nc3ccccc3c(=O)[nH]2)cc1	20547*	0	0	-10	-1
CCn1c(SCC(=O)Nc2ccc(C)cc2)nnc1-c1ccccn1	4299	-1	2	2	6
c1ccc(-c2nc3ccccc3[nH]2)nc1	2067	-1	0	-4	0
CC(C)C(=O)N1CCc2ccc(NC(=O)c3ccc(Br)o3)cc2C1	/	/	/	-1	/
O=C(NC1CCCCC1)c1cccc2c1C(=O)c1ccc(N3CCCC3)cc1S2(=O)=O	4029	2	5	-7	-2
CCSc1ccccc1C(=O)NCc1nc(-c2cccn2C)no1	/	/	/	-9	/
Cc1ccc(C)c(NC(=O)CSc2nnc(-c3ccco3)n2N)c1	/	/	/	1	/
CCN(CC)C(=O)c1cncc(C(=O)N(CC)CC)c1-c1ccccc1	20311*	0	1	-7	-2
O=[N+]([O-])c1ccc2c(c1Nc1ccccc1)=NC1(CCCCC1)N=2	3250	2	-3	-17	-2
COc1ccccc1CC(=O)Nc1ccccc1O	20480*	8	14	-15	-6
COc1cc(C(=O)Oc2c(OC)cc(C(=S)N3CCOCC3)cc2OC)cc(OC)c1OC	3479	-1	?	1	10
COc1cccc(CN2CCN(C(=O)c3cccc(OC)c3)CC2)c1	3553	0	3	-5	18
CCOc1ccc(-c2ccc(=O)n(Cc3nc(-c4cccc(Cl)c4)no3)n2)cc1	/	/	/	-4	/
CCCCc1cc(=O)oc2cc(C)cc(OCC(=O)O)c12	21248*	?	3	-3	-2
SMILES	Bead autofluor	BoNT-A LC inh2	BoNT F protease	SSB-PriA inh	Anthrax LF inh2
COc1ccc(CN2C(=O)c3cccnc3C2O)cc1 (stereo unspecified)	3920	-3	-43	-8	-9
O=C(c1ccccc1)N1CCN(Cc2ccccc2C(F)(F)F)CC1	4178	-1	-4	-7	-3
O=C(COc1ccc(Cl)cc1Cl)N(CCc1ccccc1)Cc1ccccn1	/	/	/	3	/
COc1ccccc1OCC(=O)Nc1ccc(Cl)cc1C(=O)c1ccccc1	23660*	-2	-1	-10	-3
COc1cc(/C=C\C(=O)NCc2ccc3c(c2)cc(C)n3C)cc(OC)c1OC	2962	68*	-120	16	-80
Nc1ccccc1C(=O)NNc1ncc(C(F)(F)F)cc1Cl	22928*	?	-4	12	-1
Cc1n[nH]c(C)c1C(=O)N1CCCC[C@H](c2ccc(Cl)cc2)C1	/	/	/	-9	/
COc1ccc(N2C(=O)CSC23C(=O)N2c4c(cccc43)C(C)=CC2(C)C)cc1 (stereo unspecified)	16577*	-1	-4	17	-4
Cc1nnc(NC(=O)Cn2c(-c3ccncc3)nc3ccccc32)s1	/	/	/	-9	/
Cc1c(C(=O)NC(C)CN2CCCCC2)oc2ccccc12 (stereo unspecified)	17372*	1	-4	3	5
Cc1cc(C)c(C#N)c(SCc2ccc(C(=O)O)cc2)n1	3101	0	?	-3	32*
OC(CN1CCc2ccccc2C1)CN1c2ccccc2Sc2ccccc21 (stereo unspecified)	/	/	/	54*	/
Cn1c(CN2CCCC2)nc2cc(NC(=O)C3CCCCC3)ccc21	17014*	0	0	-8	1
CCOC(=O)c1c(NC(=O)COc2ccccc2OC)sc2ccccc12	/	/	/	-8	/
CCOC(=O)N1CCN(C/C(C)=C/c2ccccc2)CC1	20298*	?	12	-1	-2
CCC1(C)Cc2c(sc3c2c(=O)n(C)c2nnc(SCC(=O)c4ccccc4)n32)CO1 (stereo unspecified)	20408*	5	11	-2	2
Cc1nn(C(=O)c2cccnc2)c(C)c1Sc1ccccc1	4274	-3	-11	-16	-4
O=C(CSc1cccc2cccnc12)Nc1cccc([N+](=O)[O-])c1	/	/	/	88*	/
O=C(CCc1ccccc1F)NCC1CCN(C(=O)c2ccoc2)CC1	/	/	/	-4	/
Cc1c(Cl)cccc1NC(=O)CCC(=O)NNC(=O)c1ccccc1Cl	17035*	?	-4	-8	0
C=CCN1C(=O)C(Cc2ccccc2)S/C1=N/N=C\c1ccccc1 (stereo unspecified)	/	/	/	56*	/
Cc1nnc(NC(=O)COc2ccc(Cl)cc2Cl)s1	/	/	/	-15	/
COc1ccc(-c2csc(N(CC3CCCO3)C(=O)c3cccs3)n2)cc1 (stereo unspecified)	22735*	?	-4	-21	-2
Cc1cccnc1Nc1nc(-c2ccccc2)cs1	3981	2	-18	-5	7
CCOC(=O)C1CCN(Cc2c(O)ccc3ccccc23)CC1	19910*	?	1	8	-1
SMILES	Bead autofluor	BoNT-A LC inh2	BoNT F protease	SSB-PriA inh	Anthrax LF inh2
CC(=O)NC12CC3CC(CC(CC(=O)O)(C3)C1)C2	21352*	3	5	0	1
CCN(CC)C(=O)CSc1nnc(-c2ccccc2)n1N	21307*	-1	-4	-3	-3
COc1ccc(Cc2nnc(SCC(=O)N3CCN(c4ccccc4)CC3)o2)cc1	10740	0	-11	6	-5
O=C(CCCn1c(=O)c2ccccc2n(CC(=O)c2ccc(F)cc2)c1=O)NCc1ccco1	/	/	/	-17	/
COc1ccc(C)cc1NC(=O)NCCCn1ncccc1=O	/	/	/	0	/
O=c1c2nccnc2n(Cc2cccc(Cl)c2)c(=O)n1Cc1ccccc1	/	/	/	1	/
O=C(NN1C(=O)/C(=C/c2cccs2)SC1=S)c1ccccc1	8439	10	41*	4	22
O=C(NCC(c1cccs1)N1CCc2ccccc21)c1ccc2c(c1)OCO2 (stereo unspecified)	/	/	/	39*	/
C#CCOCCOCCOCCNc1nc(N2CCN(C(=O)C(Cc3cc4ccccc4[nH]3)n3cc(C(N)Cc4ccc(O)cc4)nn3)CC2)nc(N2CCN(C(=O)C(Cc3cc4ccccc4[nH]3)n3cc(C(N)Cc4ccc(O)cc4)nn3)CC2)n1 (stereo unspecified)	/	/	/	39*	/
CC(N)=C(C#N)C(=O)COC(=O)C(NS(=O)(=O)c1ccc(Cl)cc1)C(C)O (stereo unspecified)	/	/	/	-7	/
